For one experiment, the system named is MCC-13. In words: qHTS assay to identify novel small-molecules to repurpose for Merkel cell carcinoma treatment (AID 1296009). Note: nearly all actives have a fitted effect of over 60% in size. The settings on record: MCC and control cell lines, CellTiter-Glo viability, 72 h; series mostly up to 46 µM. In outline: (§1)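 Cells were treated for 72 hr at 37 degree celsius with compounds in 8- or 11-point dose response. Viability was read by CellTiter-Glo luminescence, normalized to no-cell (cytotoxicity) and DMSO controls.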

The next experiment deals with MCC-26. Described as above. As to conditions: MCC and control cell lines, CellTiter-Glo viability, 72 h; series mostly up to 46 µM. In outline:
as §1
Background: In ATP-based viability assays light output follows the ATP content of the culture.

Another experiment relates to MKL-2. The description is as above. The settings on record: MCC and control cell lines, CellTiter-Glo viability, 72 h; series mostly up to 46 µM. The essentials: as §1
For another experiment, the system named is UISO. Described as above. As to conditions: MCC and control cell lines, CellTiter-Glo viability, 72 h; series mostly up to 46 µM. In outline: as §1
The next experiment concerns WaGa. The description is as above. As to conditions: MCC and control cell lines, CellTiter-Glo viability, 72 h; series mostly up to 46 µM. In outline: as §1
The next experiment deals with C33A. In words: Primary qHTS to identify gynecologic anti-cancer compounds using libraries of approved drugs and bioactive compounds (AID 1345084). Note: nearly all actives have a fitted effect of over 55% in size. As to conditions: Gynecologic cancer cell panel viability, ATPlite luminescence, 48 h; series mostly up to 57.5 µM. The essentials: (§2)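 48 h compound exposure at 37 C, 5% CO2; five-point qHTS. ATPlite luminescence readout of cell ATP.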

The subject of the next experiment is CAOV3. The description is as above. The settings on record: Gynecologic cancer cell panel viability, ATPlite luminescence, 48 h; series mostly up to 57.5 µM. The essentials:
as §2

In a further experiment the test system is CASKI. The description is as above. As to conditions: Gynecologic cancer cell panel viability, ATPlite luminescence, 48 h; series mostly up to 57.5 µM. The essentials: as §2
In a further experiment the test system is Es-2. The experiment is described as above. As to conditions: Gynecologic cancer cell panel viability, ATPlite luminescence, 48 h; series mostly up to 57.5 µM. In outline: as §2
The subject of another experiment is HeLa. The description is as above. As to conditions: Gynecologic cancer cell panel viability, ATPlite luminescence, 48 h; series mostly up to 57.5 µM. The essentials: as §2
Another experiment deals with Hek293T. The experiment is described as above. The settings on record: Gynecologic cancer cell panel viability, ATPlite luminescence, 48 h, control line for the selectivity index; series mostly up to 57.5 µM. The essentials: as §2
A further experiment concerns JEG-3. The experiment is described as above. The settings on record: Gynecologic cancer cell panel viability, ATPlite luminescence, 48 h; series mostly up to 57.5 µM. In outline: as §2
A further experiment relates to PA-1. The description is as above. The settings on record: Gynecologic cancer cell panel viability, ATPlite luminescence, 48 h; series mostly up to 57.5 µM. The essentials: as §2
Another experiment deals with Tov-21-G. Described as above. The settings on record: Gynecologic cancer cell panel viability, ATPlite luminescence, 48 h; series mostly up to 57.5 µM. In outline: as §2
For the next experiment, the system named is Tov112D. The description is as above. The settings on record: Gynecologic cancer cell panel viability, ATPlite luminescence, 48 h; series mostly up to 57.5 µM. In outline: as §2
Experiment [1] is described as follows: Drug repurposing screens with cells derived from glioblastoma tumor samples (AID 1345199). Note: nearly all actives have a fitted effect of over 40% in size. Note: potency is the fitted concentration of half-maximal effect. The settings on record: GBM patient neurospheres viability, ATP luminescence, 48 h. The essentials: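 Four patient lines of CD133+ GBM neurospheres were screened at several concentrations; hits were retested in those lines plus three slower-growing GBM lines, using 48-hour treatment and ATP-based viability.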

The next experiment has as its system OV90. Briefly: Primary qHTS to identify gynecologic anti-cancer compounds using libraries of approved drugs and bioactive compounds (AID 1345084). Note: nearly all actives have a fitted effect of over 55% in size. As to conditions: Gynecologic cancer cell panel viability, ATPlite luminescence, 48 h; series mostly up to 57.5 µM. The essentials:
as §2

For another experiment, the system named is SKOV3. The experiment is described as above. As to conditions: Gynecologic cancer cell panel viability, ATPlite luminescence, 48 h; series mostly up to 57.5 µM. In outline: as §2
The next experiment deals with NIH3T3. Briefly: qHTS assay to identify novel small-molecules to repurpose for Merkel cell carcinoma treatment (AID 1296009). Note: nearly all actives have a fitted effect of over 60% in size. As to conditions: MCC and control cell lines, CellTiter-Glo viability, 72 h; at 44.8 µM (top of the series) unless noted. The essentials:
as §1
Background: qHTS replaces the single test concentration by a dilution series.

Where [2] appears, read: at 45.9 µM (top of the series), tumour line B.
Where [3] appears, read: at 45.9 µM (top of the series), tumour line D.
The mark [4] stands for this setting: at 46 µM (top of the series), tumour line A.
[5] abbreviates: at 46.1 µM (top of the series), tumour line C.

SMILES strings stand for the structures. Results filed as inconclusive are left out. Values without a mark were called inactive. Active and inactive are the calls of the source. Calls come from the whole dose curve; as a rule, active = well fitted curve in the direction sought with a large enough effect; inconclusive = small, poorly fitted or top-dose-only effect, or another doubt; inactive = no such curve, though single readings can be large; an effect the other way counts as inactive or inconclusive.
% is set by controls: 0 for no effect and ±100 for the full control effect.

Regarding `C[C@H](CS)C(=O)N1CCC[C@H]1C(=O)O`, the Potency result in the experiment with MCC-13, with MCC-26, in the experiment on MKL-2, in the experiment on UISO, with WaGa and in the experiment with C33A was “inactive” each time. In addition, the Potency entry with CAOV3, in the experiment on CASKI, in the experiment on Es-2, with HeLa, in the experiment on Hek293T and in the experiment with JEG-3 was “inactive” throughout. Also, the Potency result in the experiment on PA-1, in the experiment on Tov-21-G and in the experiment with Tov112D was “inactive” in each case. Moreover, the activity, negative = cell killing is 1.21% in experiment [1] (setting [2]), -0.196% in [1] (setting [3]), -14.4% in experiment [1] (setting [4]) and -15.5% in experiment [1] (setting [5]).
In the case of `NC/C=C/C(=O)O`, the Potency result with MCC-13, with MCC-26, with MKL-2, in the experiment with UISO, in the experiment with WaGa and in the experiment on C33A was “inactive” each time. In addition, the Potency result with CAOV3, in the experiment on CASKI, in the experiment on Es-2, with HeLa, with Hek293T and in the experiment with JEG-3 was “inactive” in each case. The Potency entry in the experiment with OV90, in the experiment on PA-1, in the experiment on SKOV3, with Tov-21-G and with Tov112D was “inactive” in each case. Also, the activity, negative = cell killing in experiment [1] (setting [2]) is -2.84%; in experiment [1] (setting [3]), -13.4%; in experiment [1] (setting [4]), -7.07%; in experiment [1] (setting [5]), -22.1%.
As to `CCN1CCC[C@H]1CNC(=O)c1c(O)c(Cl)cc(Cl)c1OC`, the Potency result in the experiment on MCC-13, in the experiment with MCC-26, in the experiment on MKL-2, in the experiment on UISO, in the experiment with WaGa and with C33A was “inactive” in each case. The Potency entry in the experiment with CAOV3, with CASKI, in the experiment with Es-2, in the experiment on Hek293T, in the experiment on JEG-3 and in the experiment on OV90 was “inactive” in each case. In addition, the Potency result in the experiment with PA-1, in the experiment on Tov-21-G and in the experiment on Tov112D was “inactive” in each case. Moreover, the figures for the activity, negative = cell killing in experiment [1] (setting [2]), in [1] (setting [3]) and in experiment [1] (setting [5]) were -11.9%, 3.21% and 9.16%, respectively.
In the case of `c1ccc2c(c1)CCCC2C1=NCCN1` (stereo unspecified), the Potency result with MCC-13, in the experiment with MCC-26, in the experiment on MKL-2, in the experiment with UISO, with WaGa and in the experiment on C33A was “inactive” throughout. The Potency entry in the experiment with CAOV3, in the experiment with CASKI, with Es-2, in the experiment on Hek293T, in the experiment with JEG-3 and in the experiment with OV90 was “inactive” in each case. For the same compound, the Potency result with PA-1, with Tov-21-G and in the experiment on Tov112D was “inactive” in each case. Moreover, in the experiment with NIH3T3, the outcome was inactive. Further, the activity, negative = cell killing in experiment [1] (setting [2]) is 0.679%; in experiment [1] (setting [3]), 3.62%; in experiment [1] (setting [5]), -14.8%.
For `COc1ccc(CCN(C)CCCC(C#N)(c2cc(OC)c(OC)c(OC)c2)C(C)C)cc1OC` (stereo unspecified), the Potency result with MCC-13, with MCC-26, with MKL-2, in the experiment with UISO, in the experiment with WaGa and in the experiment with C33A was “inactive” throughout. Further, the Potency result in the experiment with CAOV3, in the experiment on CASKI, with Es-2, in the experiment with HeLa, in the experiment on Hek293T and in the experiment on JEG-3 was “inactive” each time. For the same compound, the Potency result with OV90, with SKOV3, in the experiment on Tov-21-G and with Tov112D was “inactive” in each case. Further, the activity, negative = cell killing is -13.5% in experiment [1] (setting [2]) and -13.9% in experiment [1] (setting [5]). In addition, the Potency in experiment [1] (tumour line A) was 14.1 µM (active).
With `C(=C\c1ccccc1)/CN1CCN(C(c2ccccc2)c2ccccc2)CC1`, the Potency result with MCC-13, with MCC-26, with MKL-2, in the experiment on UISO, with WaGa and with C33A was “inactive” each time. Also, the Potency result with CAOV3, in the experiment on CASKI, in the experiment on Es-2, with HeLa, in the experiment on Hek293T and in the experiment on JEG-3 was “inactive” throughout. Besides, the Potency result in the experiment with OV90, with PA-1, in the experiment with Tov-21-G and in the experiment on Tov112D was “inactive” throughout. The activity, negative = cell killing in experiment [1] (at 20 µM (top of the series), tumour line C) is -1.05%; in experiment [1] (at 21.2 µM (top of the series), tumour line B) it was -13.5%; in [1] (at 21.2 µM (top of the series), tumour line D), -14%. In addition, the Potency in experiment [1] (tumour line A) is 7.08 µM (active).

The values are drawn from PubChem BioAssay (NCATS).
